These results are taken from PMC5869772, “Quantitative profiling of BATF family proteins/JUNB/IRF hetero-trimers using Spec-seq”.

The target of one test is T1, BATF;JUNB (human;human, UniProt Q16520;P17275 1-125;148-347, |).
T1 sequence 1: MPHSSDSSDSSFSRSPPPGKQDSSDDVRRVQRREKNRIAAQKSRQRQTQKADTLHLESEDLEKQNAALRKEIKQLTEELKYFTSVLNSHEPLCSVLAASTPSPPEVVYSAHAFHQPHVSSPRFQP
T1 sequence 2: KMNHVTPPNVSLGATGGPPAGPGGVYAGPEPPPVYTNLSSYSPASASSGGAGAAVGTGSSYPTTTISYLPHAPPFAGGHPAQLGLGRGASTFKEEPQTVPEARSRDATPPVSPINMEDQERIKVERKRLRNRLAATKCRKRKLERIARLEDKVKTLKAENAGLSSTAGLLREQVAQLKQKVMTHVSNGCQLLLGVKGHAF
The test is described as follows: Spec-seq (EMSA and sequencing of bound and unbound bands); 100 nM BATFx-JUNB, 1 uM dsDNA library, 50 mM K acetate, 20 mM Tris-acetate, 10 mM Mg acetate, 100 ug/ml BSA, pH 7.9, 10% glycerol, 30 min on ice; native 9% PAGE at 4 C; low values mean tight binding. To be noted: protein: recombinant;recombinant; tags: N-terminal mCherry-TEV, cleaved off;C-terminal 6His; copies: 1;1; dsDNA, one strand shown. The procedure, abridged: (§1)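 The protein, at 100 nM, was incubated with 1 μM double-stranded degenerate DNA library for 30 min on ice in NEB Cutsmart buffer with 10% glycerol, then resolved by native 9% PAGE at 4 °C. Excised bound and unbound bands were PCR-barcoded and Illumina-sequenced, and each sequence's relative binding energy in kT is −ln of its bound/unbound read-count ratio.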
As to “GATAGTCTCATTTTCACCCCGTGAAATGACTCCTTTGTTCCATTACAGTATCTGT”, the binding signal amounted to 0.0649 kT.

With “GATAGTCTCATTTTCACCCCGTGAAATGACGTCTTTGTTCCATTACAGTATCTGT”, the binding signal is -0.0562 kT.

Take “GATAGTCTCATTTTCACCCCGTGAAAATTAGTCATTGTTCCATTACAGTATCTGT”: the binding signal was -1.07 kT.

“GATAGTCTCATTTTCACCCCGTGAAATGACGCACTTGTTCCATTACAGTATCTGT”: the binding signal is -0.31 kT.

In the case of “GATAGTCTCATTTTCACCCCGTGAAATGAGTAAATTGTTCCATTACAGTATCTGT”, the binding signal was -0.0981 kT.

Consider “GATAGTCTCATTTTCACCCCGTGAAATGACTCATTTGTTCCATTACAGTATCTGT”, for which the binding signal is -0.896 kT.

With “GATAGTCTCATTTTCACCCCGTGAAATGAGGCATTTGTTCCATTACAGTATCTGT”, the binding signal came out at 0.568 kT.

As for “GATAGTCTCATTTTCACCCCGTGAAATAACGTCATTGTTCCATTACAGTATCTGT”, the binding signal was -0.467 kT.

As for “GATAGTCTCATTTTCACCCCGTGAAACAGAGTCATTGTTCCATTACAGTATCTGT”, the binding signal was -0.149 kT.

As for “GATAGTCTCATTTTCACCCCGTGAAATGACACAGTTGTTCCATTACAGTATCTGT”, the binding signal was determined as 0.189 kT.

For “GATAGTCTCATTTTCACCCCGTGAAAGCGAGTCATTGTTCCATTACAGTATCTGT”, the binding signal was -0.514 kT.

Consider “GATAGTCTCATTTTCACCCCGTGAAATGAGTCCGTTGTTCCATTACAGTATCTGT”, for which the binding signal amounted to 0.231 kT.

Regarding “GATAGTCTCATTTTCACCCCGTGAAATGACCCATTTGTTCCATTACAGTATCTGT”, the binding signal turned out to be 0.311 kT.

With “GATAGTCTCATTTTCACCCCGTGAAACTAAGTCATTGTTCCATTACAGTATCTGT”, the binding signal was -0.15 kT.

Turning to “GATAGTCTCATTTTCACCCCGTGAAACTGTGTCATTGTTCCATTACAGTATCTGT”, the binding signal was -0.318 kT.

For “GATAGTCTCATTTTCACCCCGTGAAATGACTTAATTGTTCCATTACAGTATCTGT”, the binding signal was -0.138 kT.

Regarding “GATAGTCTCATTTTCACCCCGTGAAATCGAGTCATTGTTCCATTACAGTATCTGT”, the binding signal was -0.54 kT.

As to “GATAGTCTCATTTTCACCCCGTGAAATAACTCATTTGTTCCATTACAGTATCTGT”, the binding signal is -0.0626 kT.

Another test has as its target T2, BATF2 (bZIP);JUNB (human;human, UniProt Q8N1L9;P17275 1-142;148-347, |).
T2 sequence 1: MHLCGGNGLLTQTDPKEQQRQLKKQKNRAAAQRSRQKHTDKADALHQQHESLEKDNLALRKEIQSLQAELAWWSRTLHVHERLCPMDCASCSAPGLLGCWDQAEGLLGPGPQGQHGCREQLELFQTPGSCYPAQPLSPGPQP
T2 sequence 2: T1 sequence 2
Described as above. To be noted: protein: recombinant;recombinant; tags: N-terminal mCherry-TEV, cleaved off;C-terminal 6His; copies: 1;1; dsDNA, one strand shown. In short, it runs like this:
as §1
In the case of “GATAGTCTCATTTTCACCCCGTGAAATGACACAATTGTTCCATTACAGTATCTGT”, the binding signal worked out at 0.413 kT.

In the case of “GATAGTCTCATTTTCACCCCGTGAAATGAGTGAGTTGTTCCATTACAGTATCTGT”, the binding signal stood at 0.64 kT.

“GATAGTCTCATTTTCACCCCGTGAAATGATTCATTTGTTCCATTACAGTATCTGT”: the binding signal is -0.369 kT.

With “GATAGTCTCATTTTCACCCCGTGAAATGAGTAATTTGTTCCATTACAGTATCTGT”, the binding signal worked out at 0.147 kT.

With “GATAGTCTCATTTTCACCCCGTGAAATAAGTCATTTGTTCCATTACAGTATCTGT”, the binding signal came to 0.152 kT.

As for “GATAGTCTCATTTTCACCCCGTGAAATGAGTGATTTGTTCCATTACAGTATCTGT”, the binding signal worked out at 0.704 kT.

With “GATAGTCTCATTTTCACCCCGTGAAATGAGTCGATTGTTCCATTACAGTATCTGT”, the binding signal was found to be 1.01 kT.

Regarding “GATAGTCTCATTTTCACCCCGTGAAATGACTGATTTGTTCCATTACAGTATCTGT”, the binding signal is 0.321 kT.

Consider “GATAGTCTCATTTTCACCCCGTGAAATGAAGTCATTGTTCCATTACAGTATCTGT”, for which the binding signal is 0.0362 kT.

As to “GATAGTCTCATTTTCACCCCGTGAAATGGCGTCATTGTTCCATTACAGTATCTGT”, the binding signal was -0.0754 kT.

“GATAGTCTCATTTTCACCCCGTGAAACTCAGTCATTGTTCCATTACAGTATCTGT”: the binding signal stood at 0.236 kT.

“GATAGTCTCATTTTCACCCCGTGAAATGAGCCAATTGTTCCATTACAGTATCTGT”: the binding signal turned out to be 1.4 kT.

In the case of “GATAGTCTCATTTTCACCCCGTGAAATGACGCATTTGTTCCATTACAGTATCTGT”, the binding signal stood at 0.109 kT.

Turning to “GATAGTCTCATTTTCACCCCGTGAAATGTCGTCATTGTTCCATTACAGTATCTGT”, the binding signal is -0.113 kT.

In the case of “GATAGTCTCATTTTCACCCCGTGAAATTGAGTCATTGTTCCATTACAGTATCTGT”, the binding signal is -0.804 kT.

As for “GATAGTCTCATTTTCACCCCGTGAAATGACTCCTTTGTTCCATTACAGTATCTGT”, the binding signal came to 0.734 kT.

In the case of “GATAGTCTCATTTTCACCCCGTGAAATGACGTCTTTGTTCCATTACAGTATCTGT”, the binding signal was 0.447 kT.

As to “GATAGTCTCATTTTCACCCCGTGAAAATTAGTCATTGTTCCATTACAGTATCTGT”, the binding signal was -0.658 kT.

For the sequence “GATAGTCTCATTTTCACCCCGTGAAATGACGCACTTGTTCCATTACAGTATCTGT”, the binding signal amounted to 0.227 kT.

For “GATAGTCTCATTTTCACCCCGTGAAATGAGTAAATTGTTCCATTACAGTATCTGT”, the binding signal came to 0.684 kT.

As for “GATAGTCTCATTTTCACCCCGTGAAATGACTCATTTGTTCCATTACAGTATCTGT”, the binding signal is -0.796 kT.

Regarding “GATAGTCTCATTTTCACCCCGTGAAATGAGGCATTTGTTCCATTACAGTATCTGT”, the binding signal was determined as 1.08 kT.

As to “GATAGTCTCATTTTCACCCCGTGAAATAACGTCATTGTTCCATTACAGTATCTGT”, the binding signal is -0.287 kT.

In the case of “GATAGTCTCATTTTCACCCCGTGAAACAGAGTCATTGTTCCATTACAGTATCTGT”, the binding signal is 0.309 kT.

Regarding “GATAGTCTCATTTTCACCCCGTGAAATGACACAGTTGTTCCATTACAGTATCTGT”, the binding signal was determined as 0.717 kT.

For “GATAGTCTCATTTTCACCCCGTGAAAGCGAGTCATTGTTCCATTACAGTATCTGT”, the binding signal was 0.234 kT.

As for “GATAGTCTCATTTTCACCCCGTGAAATGAGTCCGTTGTTCCATTACAGTATCTGT”, the binding signal was 1.26 kT.

Regarding “GATAGTCTCATTTTCACCCCGTGAAATGACCCATTTGTTCCATTACAGTATCTGT”, the binding signal worked out at 0.823 kT.

For the sequence “GATAGTCTCATTTTCACCCCGTGAAACTAAGTCATTGTTCCATTACAGTATCTGT”, the binding signal worked out at 0.261 kT.

On to “GATAGTCTCATTTTCACCCCGTGAAACTGTGTCATTGTTCCATTACAGTATCTGT”, for which the binding signal amounted to 0.116 kT.

“GATAGTCTCATTTTCACCCCGTGAAATGACTTAATTGTTCCATTACAGTATCTGT”: the binding signal was found to be 0.212 kT.

In the case of “GATAGTCTCATTTTCACCCCGTGAAATCGAGTCATTGTTCCATTACAGTATCTGT”, the binding signal turned out to be 0.0512 kT.

Take “GATAGTCTCATTTTCACCCCGTGAAATAACTCATTTGTTCCATTACAGTATCTGT”: the binding signal worked out at 0.612 kT.
